Screening data as filed in PubChem.
Sampled rows, rich in hits. Any-hit rate of the full collection: about 4.5%.
DAX1 inh-1 – inhibits human nuclear receptor DAX1; P51843; 0.99% of 340,000 active; HEK293 Gal4-DAX1 luciferase reporter, luminescence; inhibition, % at 6.75 µM; AID 504766;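 active = inhibition above the mean over all tested compounds plus 3 SD, cut at about 4.2% in these data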;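 also: 0% = DAX1-transfected cells with DMSO and 100% = empty-vector control cells with DMSO; inhibition shows as a rise in luminescence from relieved DAX1 repression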
Target sequence (P51843 207-470 limits assumed): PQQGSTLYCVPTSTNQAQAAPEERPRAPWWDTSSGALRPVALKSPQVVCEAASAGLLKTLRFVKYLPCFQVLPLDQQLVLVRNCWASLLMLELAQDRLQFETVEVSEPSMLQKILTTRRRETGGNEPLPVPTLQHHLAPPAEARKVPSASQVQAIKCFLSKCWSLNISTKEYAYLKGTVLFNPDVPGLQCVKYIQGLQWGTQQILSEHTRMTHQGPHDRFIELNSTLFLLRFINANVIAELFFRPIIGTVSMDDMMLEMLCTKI
hgDAF12 agonist – hgDAF-12 agonism, primary luciferase screen; HEK293 GAL4-hgDAF12 UAS-luciferase reporter, agonist luminescence; normalized to butyrate control; activation, % at 6.8 µM; 1.8% of 370,000 active; AID 687014;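 active = activation above a cutoff set at the mean of all screened compounds plus 3 SD, cut at about 10% in these data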;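 also: 0% = DMSO wells and 100% = sodium butyrate wells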
hcDAF-12 act – activates DAF-12 receptor from parasite H. contortus; 1.4% of 370,000 active; AID 652067; activation, % at 6.8 µM; HEK293 hcDAF-12 lit1-tk-luc reporter, luminescence; 0% DMSO, 100% Δ7-dafachronic acid;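 active = activation above the mean of all tested compounds plus 3 SD, cut at about 5.5% in these data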;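 also: 100% = response to 3 µM Δ7-dafachronic acid high control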
DAX1 inh-2 – blocks DAX1 repression of SF-1 activated StAR promoter; HEK293T StAR-luciferase reporter, SF-1/DAX-1 repression relief; inhibition, % at 6.8 µM; 1.1% of 370,000 active; AID 652010;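 active = inhibition above the mean over all tested compounds plus 3 SD, cut at about 3.6% in these data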;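 also: 0% = DAX-1 cells with DMSO and 100% = cells lacking DAX-1 with DMSO; higher inhibition means more luminescence from relief of DAX-1 repression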
FXN GAA850 act – activators of GAA850 frataxin (FXN) promoter | AID 540364 | activation, % at 6 µM | HEK293 lucGAA850 FXN promoter luciferase reporter, 24 h; percent of 10 µM SAHA response | 0.56% of 360,000 active;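 active = activation above the average of all compounds screened plus 3 SD, cutoff fixed separately per campaign, cut at about 7.5% in these data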;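 also: 0% = DMSO wells and 100% = 10 µM SAHA wells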
ssDAF-12 act – S. stercoralis DAF-12 activation, primary screen. HEK293 ssDAF-12/GRIP1 lit1-tk-luc reporter, luminescence; % of 3 µM dafachronic acid response. activation, % at 6.8 µM. 1% of 370,000 active;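 active = activation above the mean over all tested compounds plus 3 SD, cut at about 0.9% in these data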;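 also: 0% = DMSO-only wells and 100% = 3 µM delta7-dafachronic acid wells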
DAX1 inh confirm – NR0B1 (human) inhibition, confirmation; shares compounds with DAX1 inh-2; HEK293T StAR-promoter luciferase reporter, SF-1/DAX-1 repression; inhibition, % at 6.8 µM; 87% of 2,400 active;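 active = inhibition above the average of every tested compound plus 3 SD, cut at about 3.8% in these data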;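 also: 0% = DAX-1 cells with DMSO and 100% = no DAX-1 control cells with DMSO; active compounds raise luminescence by relieving repression of the StAR reporter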
SF1 mutant ctr – nonselective inhibitor or artifact in SF-1 mutant DAX1 counter-screen | shares compounds with DAX1 inh-2 | HEK293 StAR-luciferase, SF-1 AF2 mutant, luminescence | inhibition, % at 6.8 µM | 78% of 2,400 active;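 active = inhibition above the mean of all tested compounds plus 3 SD, cut at about 3% in these data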;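 also: 0% = DAX-1 transfected cells with DMSO and 100% = cells without DAX-1 with DMSO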
Numbers without * were called inactive; x = no result shown.

SMILES	DAX1 inh-1	hgDAF12 agonist	hcDAF-12 act	DAX1 inh-2	FXN GAA850 act	ssDAF-12 act	DAX1 inh confirm	SF1 mutant ctr
Cc1cc(C(=O)Cn2c(CO)nc3ccccc32)c(C)n1C	2	2	0	0	3	0	x	x
COc1ccc(C(=O)CSc2nnc(-c3n[nH]c4c3CCC4)n2N)cc1OC	x	-10	-2	-1	x	-1	x	x
COc1ccc(Cn2c(NC(=O)c3ccccc3)nc(Cc3ccccc3)c2Cc2ccccc2)cc1	x	0	1	-1	x	-1	x	x
COc1ccc(C(C)NC(=O)c2ccc(Br)cc2)cc1OC (stereo unspecified)	1	-2	-1	0	0	-2	x	x
CCC(C)c1ccc(NC(=O)Nc2cccnc2)cc1 (stereo unspecified)	2	9	0	6.4*	5	1	4.7*	3.6*
O=C(CC1SC(N2CCCCC2)=NC1=O)Nc1cccc(C(=O)Nc2ncccc2O)c1 (stereo unspecified)	1	11*	3	7.9*	0	0	9.7*	9.1*
CCN(CC)CCCn1c2c(c(SCC(=O)N3CCCc4ccccc43)nc1=O)CCC2	0	1	0	8.0*	0	-1	2	0
COc1ccc(NC(=O)C(=O)NCC2CCCN2S(=O)(=O)c2ccc(C)cc2)cc1 (stereo unspecified)	0	-6	-1	6.4*	-5	-1	13*	-8
O=C(Nc1cccc(Cl)c1)Nc1nc(-c2ccccc2)cs1	-1	4	-1	0	1	-1	x	x
NC(=O)c1nnn(-c2cccc(C(F)(F)F)c2)c1-c1ccccc1	3	-1	0	0	3	-1	x	x
O=C(COc1ccccc1)NCC(=O)NC1=NCCS1	1	-1	0	-1	1	-1	x	x
CCC1CCCCN1C(=O)CCS(=O)(=O)c1ccccc1 (stereo unspecified)	1	1	2	4.8*	1	0	4.2*	1
CN1C(=O)C2(N=c3ccccc3=N2)c2ccccc21	-1	x	x	x	7	x	x	x
O=C(O)c1cccc(Nc2nc3ccccc3nc2NS(=O)(=O)c2ccc(F)cc2)c1	-1	2	0	6.6*	3	0	3	3.9*
CC(Sc1nncn1C)C(=O)Nc1ccc(S(N)(=O)=O)cc1 (stereo unspecified)	2	-1	0	0	1	-1	x	x
O=C1N2Cc3ccccc3C2CS(=O)(=O)N1Cc1ccccc1 (stereo unspecified)	x	1	-1	0	x	0	x	x
COc1ccc(NC(=S)Nc2ccc(OC)cc2OC)c(OC)c1	2	3	1	0	1	-1	x	x
O=C(C=Cc1ccccc1)N1CCCCC1	2	5	3	5.2*	4	0	6.2*	4.7*
COc1ccc(-c2sc3ccccc3c2-c2ccc(OC)cc2F)cc1	x	3	2	5.3*	x	-1	1	2
CC1=NN(c2ccccc2)C(=O)C1=Cc1ccccc1	1	1	-1	0	-2	-1	x	x
CC(=O)N1CCc2cc(Br)cc(S(=O)(=O)NCCCN(C)Cc3ccccc3)c21	0	0	-1	0	2	-1	x	x
Cc1ccc(C(=O)NCCC(=O)N2CCOCC2)cc1	1	9	4	10*	2	0	6.3*	3.3*
CC(C)=CC(=O)Nc1ccc2c(c1)OCO2	0	10	5	6.1*	4	0	12*	7.7*
CCOC(=O)c1c(C)oc2c1c(C=NCc1ccccn1)c(O)c1ccccc12	0	-3	2	-1	0	-1	x	x
Cn1ccc(NC(=O)c2ccc(Cl)cc2)n1	0	7	0	3	2	-1	x	x
SMILES	DAX1 inh-1	hgDAF12 agonist	hcDAF-12 act	DAX1 inh-2	FXN GAA850 act	ssDAF-12 act	DAX1 inh confirm	SF1 mutant ctr
Cc1cccc(NC(=O)/C=C/c2ccc(Cl)cc2)n1	1	12*	4	4.6*	6	0	8.7*	5.0*
CCCCCCN1C[C@@H](O)[C@H](n2cc(COC(=O)c3ccccc3)nn2)C[C@@H]1c1ccccc1	1	-2	-2	4.6*	0	-1	-1	-1
Cc1occc1-c1nnc(SCC(=O)NCCc2ccccc2)o1	1	4	-2	0	4	0	x	x
O=C(c1ccco1)N1CCN(c2ccc(N3CCCCC3)nn2)CC1	2	4	4	7.8*	2	0	7.3*	6.4*
Cc1ccc(S(=O)(=O)NC(=O)Nc2cccc([N+](=O)[O-])c2)cc1	0	1	-2	-1	1	-1	x	x
COc1ccc(S[C@]2(C(=O)N3CCN(c4ncccn4)CC3)CC(=O)N(P(=O)(OC)OC)[C@@H]2c2ccc(OC)cc2)cc1	x	3	-1	-2	x	-1	x	x
CC(=O)Nc1nnc(COc2ccc(Cl)cc2)s1	2	13*	3	5.5*	5	1	6.2*	3.0*
CCOC(=O)c1ccc2nc(NC(=O)C(C)C)sc2c1	2	13*	1	4.6*	2	0	4	2
Nc1ccc(C(=O)Nc2nccs2)cc1	1	10	3	4.8*	3	-1	5.1*	4.7*
COC(=O)[C@]12C[C@H](CC(=O)NCc3cccs3)C(=O)N(Cc3ccc(Cl)cc3Cl)C1=C[C@H](C(C)C)O[C@@H]2C1CC1	x	1	0	0	x	-2	x	x
CCOc1cc(/C=N/NC(=O)c2ccccn2)ccc1OC(=O)c1ccc(F)cc1	1	9	1	6.1*	2	0	2	4.7*
O=C(CSc1ccccc1)NC1CCCCCC1	0	9	6.3*	6.2*	6	0	7.7*	3.8*
O=C(CSc1nnc(NC(=O)c2ccccc2F)s1)NCc1ccco1	1	7	2	6.3*	3	0	5.9*	6.4*
CCOc1ccc(/C=N/NC(=O)c2ccoc2C)cc1OC	1	9	1	3	3	0	x	x
CCCCCCCCN1CN2Cc3ccc(C)cc3C2CS1(=O)=O (stereo unspecified)	x	1	-1	1	x	-1	x	x
CCc1ccc2nc(N(CCN(C)C)C(=O)c3ccc4ncsc4c3)sc2c1	0	9	1	7.6*	5	0	8.0*	5.4*
CCC[C@H]1[C@@H](OC(=O)NCc2ccco2)CC[C@@]23CCCN2C(=O)CCC[C@@H]13	x	-2	-1	x	x	-2	x	x
